The campaign covered roughly 37,000 compounds. About 100 (0.27%) were called active. No stated cut-off is given here; in the data, active means inhibition above about 85%; inconclusive means no clear call, values can overlap the other calls; inactive means below about 68%. Only a selection was taken, and actives are over-represented in it overall.
Assay: blocks MITF activity, primary screen, MITF inhibitor project, cell-based, luminescence (AID 2240);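 further: human melanocyte line stably carrying TRPM1 promoter luciferase reporter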
Details: TRPM1 promoter luciferase, 24 h, active compounds read high, concentration not given here

| Compound | inhibition |
| --- | --- |
| COC1=CC23CCN(C)[C@H](Cc4cc(OC)c(OC)cc42)C3=CC1=O | 2.51% (inactive) |
| COc1ccc(CNCc2nc3ccccc3c(=O)n2-c2ccc(F)cc2)cc1 | 8.31% (inactive) |
| Cc1ncsc1CCCl | -1.18% (inactive) |
| COc1ccccc1N1C(=O)NC(=O)C(CCc2ccncc2)(Cc2cccc3ccccc23)C1=O (stereo not given) | 7.09% (inactive) |
| CCCCC/C=C\C/C=C\C/C=C\CCCCCCC(=O)NCCO | -1.85% (inactive) |
| c1ccc2c(c1)[I+]c1ccccc1-2 | 90% (active) |
| C[C@H]1CCC/C=C/C2C[C@H](O)C[C@H]2[C@H](O)/C=C\C(=O)O1 (stereo not given in full) | 108% (active) |
| COc1ccc2[nH]cc(CCNCc3ccc(Br)cc3)c2c1 | -13.8% (inactive) |
| CC=C1CN2C3CC1C1(C(=O)OC)C2CC2(c4ccccc4N(C)C32)C1O (stereo not given) | 4.01% (inactive) |
| CC(C)c1c(CN(C)C(C)Cc2ccccc2)n(C)n(-c2ccccc2)c1=O (stereo not given) | 20.5% (inactive) |
| C[C@H]1O[C@@H](O[C@H]2CC[C@]3(CO)C4CC[C@]5(C)[C@@H](C6=CC(=O)OC6)CC[C@]5(O)[C@@H]4CC[C@H]3C2)[C@H](O)[C@H](O)[C@@H]1O[C@@H]1O[C@H](CO)[C@@H](O)[C@H](O)[C@H]1O (stereo not given in full) | 10.7% (inactive) |
| CN(C)C(=O)Oc1cc(OC(=O)N(C)C)cc(C(O)CNC(C)(C)C)c1 (stereo not given) | -14.7% (inactive) |
| CN[C@@H]1C[C@H]2O[C@@](C)([C@@H]1OC)n1c3ccccc3c3c4c(c5c6ccccc6n2c5c31)C(=O)NC4 | 106% (active) |
| CCCN(C/C=C/I)C1CCc2ccc(O)cc2C1 (stereo not given) | -11.9% (inactive) |
| c1cncc(CNCCc2c[nH]c3ccccc23)c1 | 1.76% (inactive) |

Reference: PubChem BioAssay AID2240 (Broad Institute, 2010)
